Bioassay records from PubChem.
The list is not random: actives were taken first. Their share in the collection is about 4.7%.
rCAG binder-1: binds r(CAG) RNA repeats; AID 651821; inhibition, % at 3 µM; r(CAG) RNA repeat, TO-PRO-1 dye displacement fluorescence; 370,000 tested, 1.3% active;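 active = inhibition above the plate cutoff, the mean of all test compounds on that plate plus 3 SD, cut at about 35% in these data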;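 note: 0% = DMSO alone and 100% = 100 µM mitoxantrone as full dye displacement; higher means more dye released from RNA so lower well fluorescence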
Pemphigus Ab inh: inhibitors of pemphigus antibody binding to human desmoglein-3 | P32926 | DSG3-coupled beads, scFv-anti-DSG3-GFP binding, flow cytometry; stronger effect = lower value | binding (percent of control), % at 10 µM | 310,000 tested, 0.48% active;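 active = binding more than 3 SD below its plate's average and above zero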;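 note: hits lower antibody fragment binding to DSG3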
MPTP inh: inhibitors of mitochondrial permeability transition pore; isolated mouse mitochondria, Ca2+ swelling absorbance, 30 min; 360,000 tested, 1.4% active; inhibition, % at 10 µM;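 active = inhibition of 50% or more, scaled per plate between neutral and stimulator controls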;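 note: 0% = DMSO wells given calcium and 100% = 1 mM EGTA wells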
KLK7 zymogen act: activators of human kallikrein-7 zymogen. purified proKLK7, EDANS-DABCYL substrate fluorescence; 100% is mature enzyme control, 0% vehicle. AID 652039. activation, % at 7 µM. 370,000 tested, 0.9% active. P49862;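 active = activation above the mean of all tested compounds plus 3 SD, computed per campaign excluding outliers beyond control limits, cut at about 13% in these data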
ADAM17 inh: inhibits human ADAM17. P78536. recombinant ADAM17, EDANS/DABCYL FRET peptide cleavage. inhibition, % at 6.95 µM. 370,000 tested, 0.83% active. AID 720648;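 active = inhibition above the mean of compounds lying between control limits plus 3 SD, set per campaign, cut at about 8.5% in these data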;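 note: 0% = DMSO-only wells as the low control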
ADAM10 inh: inhibits human ADAM10 | 370,000 tested, 0.62% active | inhibition, % at 7 µM | recombinant ADAM10, EDANS/DABCYL FRET peptide cleavage, 3 h | AID 720582 | O14672;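 active = inhibition above a per-campaign cutoff equal to the mean of compounds falling between control-based bounds plus 3 SD, cut at about 20% in these data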;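 note: 0% = DMSO wells while the 100% control is not disclosed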
Target sequence (O14672 214-748 limits assumed): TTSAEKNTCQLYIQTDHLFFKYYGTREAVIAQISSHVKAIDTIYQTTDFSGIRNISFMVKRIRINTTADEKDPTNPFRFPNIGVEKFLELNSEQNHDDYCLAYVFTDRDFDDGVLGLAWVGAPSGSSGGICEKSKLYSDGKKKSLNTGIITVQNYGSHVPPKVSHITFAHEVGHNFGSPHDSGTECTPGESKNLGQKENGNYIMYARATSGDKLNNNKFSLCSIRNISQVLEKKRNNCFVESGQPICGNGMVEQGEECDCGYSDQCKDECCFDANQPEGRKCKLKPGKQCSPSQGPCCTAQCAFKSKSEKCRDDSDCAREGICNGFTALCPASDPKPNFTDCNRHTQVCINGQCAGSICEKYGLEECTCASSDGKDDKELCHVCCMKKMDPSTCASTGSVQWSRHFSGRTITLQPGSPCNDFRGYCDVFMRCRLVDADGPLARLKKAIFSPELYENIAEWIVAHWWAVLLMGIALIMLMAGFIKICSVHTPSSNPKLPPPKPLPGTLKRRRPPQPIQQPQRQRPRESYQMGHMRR
rCAG binder conf: r(CAG) RNA repeat binding, confirmation. shares compounds with rCAG binder-1. TO-PRO-1 dye displacement fluorescence. inhibition, % at 3 µM. 4,300 tested, 70% active. AID 652065;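 active = inhibition above a per-plate cutoff, the mean inhibition of sample wells plus 3 SD, cut at about 35% in these data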;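 note: loss of TO-PRO-1 fluorescence as compound displaces dye from 1x1 AA loop RNA; 0% = DMSO only wells and 100% = 100 µM mitoxantrone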
DNA CAG counter: counter-screen for rCAG RNA binders: DNA CAG dye complex inhibitors | shares compounds with rCAG binder-1 | 4,300 tested, 94% active | inhibition, % at 3 µM | AID 652068 | d(CAG) DNA oligo TO-PRO-1 dye displacement, fluorescence;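 active = inhibition above its plate's cutoff, the mean test-well inhibition plus 3 SD, cut at about 4.8% in these data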;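 note: 0% = DNA dye mix with DMSO and 100% = 100 µM mitoxantrone; hits displace the dye from DNA and so lower well fluorescence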
DNA CAG DR: disrupts DNA CAG TO-PRO-1 complex in dose response | shares compounds with rCAG binder-1 | DNA CAG/GTC duplex TO-PRO-1 dye displacement fluorescence | IC50, µM | 250 tested, 20% active | AID 686960; in the data active = IC50 below about 10 µM
dCAG TOPRO ctr: counter-screen for rCAG binders: DNA CAG TO-PRO-1 complex inhibitors, late stage. shares compounds with rCAG binder-1. d(CAG) DNA duplex TO-PRO-1 dye displacement, fluorescence. IC50, µM. 30 tested, 80% active. AID 720649
rCAG binder-2: binds r(CAG) RNA repeats in late stage dose response. r(CAG) RNA TO-PRO-1 dye displacement, fluorescence. shares compounds with rCAG binder-1. AID 720651. 30 tested, 100% active. IC50, µM
Starred values were filed as active, the others as inactive; i = inactive; · = not tested or not shown. Unless noted, the rule behind the calls is not given here.

SMILES	rCAG binder-1	Pemphigus Ab inh	MPTP inh	KLK7 zymogen act	ADAM17 inh	ADAM10 inh	rCAG binder conf	DNA CAG counter	others
CN1CCN(S(=O)(=O)c2ccc3c(c2)OCCO3)CC1	0.9	78.8	-5.6	0.5	-5.3	3.9	·	·
O=C(O)c1ccc(S(=O)(=O)N(CCc2ccccc2)Cc2ccc(Cl)cc2)cc1	72.1*	124.7	1.3	0.6	4.2	18.2	71.2*	34.5*	DNA CAG DR=i
Cc1ccc(OCc2nnc(SCC(=O)Nc3nccs3)n2-c2ccccc2)cc1C	1.9	107.2	-1.1	-0.2	-0.2	-7.0	·	·
CCOC(=O)c1csc(NC(=O)C2CCCN(S(=O)(=O)c3ccc(Br)s3)C2)n1 (centres undefined)	0.6	·	·	1.0	5.3	7.2	·	·
CCOP(=O)(c1ccc(N(C)C)cc1)C(O)c1ccccc1 (centres undefined)	-1.5	99.1	-1.1	-0.3	-0.1	1.6	·	·
CC(C)(C)c1ccc(CC(=O)N2CCC2(C)C(=O)NS(=O)(=O)c2ccc(Cl)cc2)cc1 (centres undefined)	36.8*	·	0.7	-0.3	2.4	-4.7	52.2*	17.2*
COc1ccc(C=Nn2c(-c3ccccc3F)n[nH]c2=S)cc1OCc1ccccc1	49.6*	·	·	0.5	-1.3	8.9	41.6*	10.1*
CCCCCNC(=O)c1ccc2c(=O)[nH]c3c(C(=O)NCC4CCCO4)sc(=S)n3c2c1 (centres undefined)	58.9*	·	15.1	-0.3	-2.5	-12.2	85.8*	61.7*
COc1cccc2sc(Nc3nnc(-c4ccc(F)cc4)o3)nc12	62.4*	102.1	0.6	-3.8	-47.1	-256.1	72.1*	28.4*	DNA CAG DR=>29.9
O=C(C1CCCN1S(=O)(=O)c1ccccc1[N+](=O)[O-])N1CCN(c2ccccc2)CC1 (centres undefined)	6.7	·	·	-0.5	-0.2	-14.0	·	·
Cc1ccc(C(=O)Nc2ccccc2C(=O)O)cc1S(=O)(=O)NCc1ccccc1	63.5*	106.0	3.5	0.2	-7.3	3.4	50.0*	17.3*
O=c1c(-c2c(O)cc(O)c3c(=O)cc(-c4ccc(O)cc4)oc23)c(-c2ccc(O)cc2)oc2cc(O)cc(O)c12	48.6*	·	6.7	0.6	1.9	-7.9	35.9*	16.0*
O=C1N[C@@H](Cc2ccccc2)C(=O)N2[C@H]1CSCCS2(=O)=O	2.9	·	·	-0.3	2.0	-4.7	·	·
O=C(c1ccccc1)N1CCN(c2ccc([N+](=O)[O-])c(NCc3cccnc3)c2)CC1	4.9	102.7	2.3	-0.3	-0.9	7.5	·	·
COc1cccc(NC2c3ccccc3C(=O)N2Cc2ccco2)c1 (centres undefined)	8.3	102.2	1.4	0.6	-0.8	-11.8	·	·
CCOC(=O)[C@@]12CCCC3=C1N(CCC3)C(=O)[C@H]2CC(=O)NCc1ccc(OC)c(OC)c1	-1.1	·	·	-0.7	-0.3	4.6	·	·
OC(c1ccc(Cl)c(F)c1)c1ncc(-c2ccc(Oc3ccccc3)cc2)[nH]1 (centres undefined)	5.0	·	17.9	0.9	4.4	10.5	·	·
O=C(CCCN1C(=O)/C(=C/c2ccco2)SC1=S)Nc1ccccc1C(=O)O	87.6*	105.9	-1.8	-0.1	-5.4	-8.2	83.4*	49.4*
NC(C(=O)O)C1ON=C(Cl)C1O (centres undefined)	40.8*	91.9	-2.9	1.0	-3.1	-13.8	3.0	2.7
Cc1cc2nc(-c3cccc(Cl)c3)c(Cc3ccccc3)n2c(C)c1Br	·	·	-0.3	·	·	·	·	·
O=C(O)CCc1ccc(-c2ccccc2)n1NC(=O)c1sc2ccccc2c1Cl	56.7*	113.9	-1.2	-0.4	-1.4	-0.3	32.2	10.8*
